C diff HTS = blocks growth of Clostridium difficile; 86,000 tested, 0.25% active; Clostridium difficile clinical isolate growth, OD600, 24 h; hits give low values; growth activity, negative = inhibition, % at 16 µg/mL (by protocol);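 active means mean growth activity at or below -80% and every replicate also at or below -80%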;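 further: 0% = DMSO wells and -100% = levofloxacin 16 µg/mL wells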
Pf Dd2 growth = P. falciparum Dd2 growth inhibition. SYBR Green, 72 h; hits give low values. activity change, % at 10 µM. 94,000 tested, 2.3% active. AID 1159554; in the data active means activity change below about -80%
Numbers without * were called inactive; ? = inconclusive; · = not tested or not shown. The list is not random: actives were taken first. Their share in the collection is about 2.4%.

SMILES	C diff HTS	Pf Dd2 growth
COCC(=O)Nc1ccc2c(c1)OC[C@H](C)N(Cc1cc(F)ccc1F)C[C@@H](C)[C@@H](OC)CN(C)C2=O	·	-5
C[C@H]1CN([C@@H](C)CO)S(=O)(=O)c2ccc(C#CC3CCCC3)cc2O[C@H]1CN(C)Cc1cccnc1	10	-77
OC[C@@H]1[C@H](c2ccc(C3=CCCCC3)cc2)[C@@H](CNC2CCCC2)N1CC1CC1	20	-92*
C[C@@H]1CCCCO[C@H](CN(C)C(=O)C2CCCCC2)[C@@H](C)CN([C@@H](C)CO)C(=O)c2cc(NC(=O)Cc3ccccc3)ccc2O1	4	-85*
C[C@@H]1CN([C@@H](C)CO)C(=O)c2cc(NC(=O)C3CCCCC3)ccc2O[C@@H](C)CCCCO[C@@H]1CN(C)C(=O)Nc1ccc(C(F)(F)F)cc1	11	?
C[C@H](CO)N1C[C@H](C)[C@@H](CN(C)C(=O)Nc2ccc(-c3ccccc3)cc2)OCc2ccccc2-c2ccccc2C1=O	82	-40
C/C=C/c1ccc2c(c1)[C@H]1[C@H](CCN1C(=O)c1ccc3c(c1)OCO3)[C@H](CO)N2	5	-90*
N#Cc1ccc(-c2ccc([C@@H]3[C@@H]4CN(S(=O)(=O)Cc5ccccc5)C[C@H]3N4)cc2)cc1	30	-86*
CN(C)C(=O)c1ccc(-c2ccc(C3[C@@H]4CN(Cc5cccnc5)C[C@H]3N4)cc2)cc1 (some centres not stated)	-7	-16
COc1ccccc1S(=O)(=O)N(C)C[C@@H]1Oc2cc(C#CCC(C)C)ccc2S(=O)(=O)N([C@H](C)CO)C[C@H]1C	6	-83*
CCCN1[C@H](C(=O)N[C@@H](C)c2ccccc2)[C@@H](CO)[C@@H]2Cn3c(ccc(-c4cccc(F)c4)c3=O)[C@@H]21	-7	·
COc1ccc(C#Cc2ccc([C@H]3[C@@H](CO)N4CCCCN(C(=O)Nc5cccc(F)c5)C[C@@H]34)cc2)cc1	-19	1
O=C(N[C@@H]1CC[C@H](CCNS(=O)(=O)c2ccc(F)cc2)O[C@H]1CO)c1ccccn1	-5	11
COC(=O)[C@@H]1[C@@H](CO)[C@@H]2Cn3c(ccc(-c4ccncc4)c3=O)[C@@H]2N1CC1CCCC1	0	-3
COc1ccc(CN(C)C[C@H]2OCCCC[C@@H](C)Oc3ccc(NC(=O)c4ccncc4)cc3C(=O)N([C@@H](C)CO)C[C@H]2C)cc1	4	4
C[C@@H]1CN([C@H](C)CO)C(=O)c2cccc(NS(=O)(=O)c3ccccc3)c2O[C@H]1CN(C)Cc1ccc(C(=O)Nc2ccccc2N)cc1	0	-78
CC(=O)N1[C@H](C(=O)Nc2ccccc2)[C@@H](CO)[C@@H]2Cn3c(ccc(C4=CCCCC4)c3=O)[C@@H]21	-1	-6
COc1ccc2c3c([nH]c2c1)[C@@H](CO)N(C)CC31CN(C(=O)NC(C)C)C1	-5	-29
C[C@@H]1CCCCO[C@@H](CN(C)Cc2ccc(C(=O)Nc3ccccc3N)cc2)[C@@H](C)CN([C@H](C)CO)C(=O)c2cc(NC(=O)Nc3ccc(C(F)(F)F)cc3)ccc2O1	47	-83*
COCCNC(=O)C[C@@H]1CC[C@@H]2[C@H](COC[C@H](O)CN2C(=O)c2cc(Cl)cc(Cl)c2)O1	0	6
C[C@@H]1CCCCO[C@H](CN(C)Cc2ccncc2)[C@@H](C)CN([C@@H](C)CO)C(=O)c2cc(NC(=O)CCC(F)(F)F)ccc2O1	-1	·
C[C@H]1CN([C@@H](C)CO)C(=O)c2cc(C#Cc3ccccc3F)cnc2O[C@@H]1CN(C)C(=O)C1CCCCC1	0	-85*
COc1ccc2c3c(n(C)c2c1)[C@@H](CO)N(Cc1cc(F)ccc1F)CC31CCN(C(=O)C2CC2)CC1	4	-81*
COc1ccc(CN2CC3(C2)CN(C(=O)CN(C)C)[C@H](CO)c2[nH]c4cc(OC)ccc4c23)cc1	6	-88*
O=C(N[C@@H]1CC[C@@H](CCn2cc(-c3ccccn3)nn2)O[C@H]1CO)c1ccncc1	-1	-8
SMILES	C diff HTS	Pf Dd2 growth
CCCC#Cc1cnc2c(c1)C(=O)N([C@H](C)CO)C[C@H](C)[C@@H](CN(C)CCC)O2	0	-47
COc1ccccc1C#Cc1ccc([C@H]2[C@H](C#N)N(C(=O)C3CCCC3)[C@H]2CO)cc1	-15	-65
COc1ccc(CN2CC3(C2)CN(C(=O)CN(C)C)[C@@H](CO)c2[nH]c4cc(OC)ccc4c23)cc1	6	-86*
COc1ccc(S(=O)(=O)Nc2ccc3c(c2)CC(=O)N([C@H](C)CO)C[C@@H](C)[C@H](CN(C)S(C)(=O)=O)O3)cc1	-2	-5
COCc1cn([C@@H]2C[C@@H]3O[C@@H](CO)CC[C@@H]3O[C@@H]2CCc2ccc(-c3ccc(OC)cc3)cc2)nn1	-8	-84*
C[C@@H]1CN([C@H](C)CO)S(=O)(=O)c2ccc(C#CC3CCCC3)cc2O[C@H]1CN(C)C(=O)c1cccc(F)c1	·	-85*
C[C@H]1CN([C@@H](C)CO)C(=O)c2cccc(NC(=O)Nc3ccc4c(c3)OCO4)c2O[C@H]1CN(C)Cc1ccc(C(=O)Nc2ccccc2N)cc1	·	-78
CCC(=O)N[C@@H]1CC[C@H](CC(=O)NCc2ccccc2F)O[C@@H]1CO	·	-2
COc1ccc2c3c(n(C)c2c1)[C@@H](CO)NCC31CN(C(=O)c2ccc(F)cc2)C1	·	69
COc1ccc2c3c(n(C)c2c1)[C@@H](CO)N(CC1CCCC1)CC31CCN(C(=O)CN(C)C)CC1	5	-85*
C[C@@H]1CN([C@@H](C)CO)S(=O)(=O)c2ccc(-c3ccncc3)cc2O[C@@H]1CN(C)Cc1ccccc1	0	-29
O=C(C[C@H]1C=C[C@H](NC(=O)Nc2ccc3c(c2)OCO3)[C@@H](CO)O1)NCc1ccc(F)cc1	8	-4
C[C@H]1CN([C@@H](C)CO)C(=O)c2cccc(N(C)C)c2O[C@@H]1CN(C)Cc1ccc(C(=O)O)cc1	2	1
C[C@@H]1CN([C@@H](C)CO)C(=O)c2cc(NC(=O)CCC(F)(F)F)ccc2O[C@@H](C)CCCCO[C@H]1CN(C)C(=O)Nc1cccc2ccccc12	-2	-85*
CO[C@@H]1CN(C)C(=O)c2ccc(NS(=O)(=O)CC(F)(F)F)cc2OC[C@@H](C)N(Cc2nccs2)C[C@H]1C	·	-1
COc1ccc2c3c(n(C)c2c1)[C@H](CO)N(C(=O)C1CC1)CC31CCN(Cc2cccc(F)c2)CC1	9	-72
O=C(C[C@@H]1CC[C@@H]2[C@H](COC[C@@H](O)CN2C(=O)Nc2ccc(Cl)c(Cl)c2)O1)NCc1ccc(F)cc1	-16	-10
O=C(O)C[C@@H]1CC[C@H]2[C@@H](COC[C@H](O)CN2S(=O)(=O)c2ccc(F)cc2)O1	1	36
C[C@@H]1CCCCO[C@@H](CN(C)Cc2ccc(C(=O)O)cc2)[C@@H](C)CN([C@H](C)CO)C(=O)c2cc(NC(=O)Nc3ccccc3)ccc2O1	1	55
CN(C)c1ccc2c(c1)[C@H]1C[C@H](CC(=O)NCc3ccc(Oc4ccccc4)cc3)O[C@H](CO)[C@H]1O2	-3	-90*
COc1ccccc1S(=O)(=O)N(C)C[C@H]1OCc2cn(nn2)CCCC(=O)N([C@@H](C)CO)C[C@@H]1C	·	-89*
CCC(=O)N1CC(=O)N2[C@@H](CO)[C@H](c3ccc(C#CCc4ccccc4)cc3)[C@@H]2C1	-16	-85*
